Measured values published in PubChem BioAssay.
Where “and” joins values, the source holds several entries; their conditions need not be identical. Identical values can stand only once. Records with an inconclusive call do not appear. Calls of active or inactive are those of the source.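 Rule for the calls, unless noted: active = compounds that lower viability of the colon cancer cells in the luminescence readout, with no numeric limit stated; inactive = the rest.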

Assays:
[1] = liver-stage malaria parasite growth inhibition, primary screen, cell-based, HepG2, luciferase luminescence, HepG2 viability (AID 624349; in the data active = parasite load remaining mostly below about 12%, no sharp cut-off; inactive = mostly above about 10%;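 note: 100% = mean of DMSO negative control wells on the same plate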); conditions: P. berghei liver stage in HepG2, luciferase luminescence, concentration not given here; parasite load remaining: stronger effect = lower value; viability: measured here: HepG2 viability without parasites
[2] = stimulators of nuclear beta-catenin in C2C12, primary screen, imaging, WNT3A-conditioned medium, mouse C2C12, NPC library (AID 1117326; in the data active = nuclear beta-catenin stimulation mostly above about 4.2%, no sharp cut-off; inactive = mostly below about 10%); conditions: stronger effect = higher value
[3] = stimulators of insulin release from INS-1E, primary screen, cell-based, 5 mM glucose, NPC library (AID 1117329;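 active = compound raises insulin release from rat beta cells at 5 mM glucose, no numeric limit stated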); conditions: rat INS-1E insulin secretion, at 10 µM, stronger effect = higher value
[4] = growth inhibition of GSK3B-pretreated HCT116 cells – cell-based, CellTiter-Glo, 0.2 to 20 µM (AID 1117336;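 active = compounds lowering colon cancer cell viability after pretreatment blocking the GSK3B kinase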); conditions: HCT116 viability after GSK3B inhibitor, at 20 µM, stronger effect = higher value
[5] = inhibition of endothelial tube formation, primary screen, imaging, VEGF stimulated, CD31 staining, tube area, NPC library (AID 1117340;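 active = compound that reduces growth-factor-driven endothelial tube area in a mixed cell culture, no cutoff stated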); conditions: VEGF-stimulated ADSC/ECFC co-culture, at 10 µM, stronger effect = higher value
[6] = glucagon-like peptide 1 release enhancers, primary assay, NCI-H716 cell line, NPC library (AID 1117341;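 active = compound raises GLP1 secretion from the human gut endocrine cells, with no numeric limit stated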); conditions: NCI-H716 cells, at 10 µM, stronger effect = higher value
[7] = HCT116 colon cancer cell growth inhibition, primary screen, CellTiter-Glo luminescence, NPC library (AID 1117342;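 active = compounds that lower survival of HCT116 colon cancer cells in the luminescence readout, no numeric limit stated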); conditions: at 20 µM (top of the series)
[8] = CellTiter-Glo luminescent readout of SW480 viability loss, NPC library primary (AID 1117343); conditions: CellTiter-Glo luminescence; at 20 µM (top of the series) unless noted
[9] = decreased DLD-1 cellular survival, CellTiter-Glo luminescent readout, NPC compound collection, primary HTS (AID 1117346;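 active = compounds that lower survival of DLD-1 colon cancer cells in the luminescence readout, no cutoff given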); conditions: DLD-1 viability, CellTiter-Glo luminescence; at 20 µM (top of the series)
[10] = sensitizers of A549 cells to miR-34 induction, primary screen, imaging, A549 dox-inducible miR-34, nuclei and caspase counts (AID 1347080;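 active = compounds whose cell count with miR-34 switched on is under 0.7 times the count with it off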); conditions: A549 miR-34 inducible, Hoechst nuclei count, 48 h
[11] = survival rescue of mitochondrial mutant cells in low glucose, primary screen, MELAS cybrids, Rieske KO mouse fibroblasts, CellTiter-Glo (AID 1508586;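 active = mean z-score across replicates of 1.96 or higher in either the MELAS or the Rieske mutant cell line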;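 note: z relative to plate mean and SD of compound and empty wells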)
[12] = viability rescue of complex I mutant cybrids, primary screen, cell-based, galactose medium, ATP luminescence (AID 1645843;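 active = z-score of at least 1.8 in each of two replicates, scored against plate mean and spread of sample wells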;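 note: positive z means more ATP and so rescue of galactose-driven cybrid death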); conditions: complex I mutant cybrid cells, 72 h, stronger effect = higher value
[13] = hESC survival regulators, cell-based (AID 493140; call rule not given here;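 note: cells exposed to compounds for four days before counting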); conditions: human embryonic stem cell survival screen; stronger effect = higher value
[14] = target: ATP-dependent translocase ABCB1 (Homo sapiens) (UniProt P08183); assay: MDR1 (ABCB1) efflux transporter inhibition, cell-based (AID 377; in the data active = fluorescence slope change above about 50%); conditions: MDR1-expressing cells, fluorescent substrate accumulation slope; stronger effect = higher value; concentration not given here
[15] = target: NAD(+) hydrolase SARM1 (Homo sapiens) (UniProt Q6SZW1); assay: SARM1 TIR NADase inhibitors, cell lysate, NAD-Glo luminescence (AID 1508614;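 active = compound whose remaining NAD level is above about 45 nM, limit read from the data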;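 note: higher remaining NAD means stronger inhibition of SARM1 NADase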); conditions: SAM-TIR HEK293T lysate NADase, at 1 µM, stronger effect = higher value
[16] = target: Mitogen-activated protein kinase 7 (Homo sapiens) (UniProt Q13164); assay: ERK5 transactivation activators in reporter cells, primary screen, cell-based, HTS (AID 1508626;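 active = luciferase signal above three times the same-plate solvent-only control wells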;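 note: luciferase driven by Gal4-ERK5 fusion binding five Gal4 sites before minimal TATA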); conditions: HeLa Gal4-ERK5 transactivation, 18 h, at 5 µM, stronger effect = higher value
[17] = stronger effect = lower value, cell number ratio, induced over uninduced
[18] = measured here: relative caspase fold change +Dox/-Dox
[19] = measured here: total cells with miR-34 induction, stronger effect = lower value
[20] = measured here: total cells without miR-34 induction
[21] = MELAS cybrid survival, CellTiter-Glo 48 h, stronger effect = higher value
[22] = Rieske KO mouse fibroblast survival, CellTiter-Glo 72 h

NAD(+) hydrolase SARM1 (Homo sapiens), sequence (Q6SZW1 whole entry, looked up, the tested form may be a part): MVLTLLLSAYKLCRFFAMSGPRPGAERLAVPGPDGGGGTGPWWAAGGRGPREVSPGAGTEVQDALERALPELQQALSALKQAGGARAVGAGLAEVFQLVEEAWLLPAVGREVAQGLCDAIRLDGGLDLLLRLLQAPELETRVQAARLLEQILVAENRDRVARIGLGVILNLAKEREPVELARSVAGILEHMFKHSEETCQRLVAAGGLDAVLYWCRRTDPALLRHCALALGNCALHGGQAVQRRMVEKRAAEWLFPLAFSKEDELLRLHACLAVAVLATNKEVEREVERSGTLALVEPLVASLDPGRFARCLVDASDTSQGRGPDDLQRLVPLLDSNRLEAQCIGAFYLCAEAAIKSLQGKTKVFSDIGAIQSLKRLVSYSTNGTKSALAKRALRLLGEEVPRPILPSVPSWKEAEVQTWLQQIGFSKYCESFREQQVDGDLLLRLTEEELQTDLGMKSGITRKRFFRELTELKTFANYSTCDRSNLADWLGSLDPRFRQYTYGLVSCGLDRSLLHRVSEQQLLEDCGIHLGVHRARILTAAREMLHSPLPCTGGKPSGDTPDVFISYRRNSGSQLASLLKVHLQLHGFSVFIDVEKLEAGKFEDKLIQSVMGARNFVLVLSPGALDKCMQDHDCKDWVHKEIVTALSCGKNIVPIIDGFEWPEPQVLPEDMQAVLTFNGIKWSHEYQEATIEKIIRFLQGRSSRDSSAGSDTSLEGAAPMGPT
ATP-dependent translocase ABCB1 (Homo sapiens), sequence (P08183 whole entry, looked up): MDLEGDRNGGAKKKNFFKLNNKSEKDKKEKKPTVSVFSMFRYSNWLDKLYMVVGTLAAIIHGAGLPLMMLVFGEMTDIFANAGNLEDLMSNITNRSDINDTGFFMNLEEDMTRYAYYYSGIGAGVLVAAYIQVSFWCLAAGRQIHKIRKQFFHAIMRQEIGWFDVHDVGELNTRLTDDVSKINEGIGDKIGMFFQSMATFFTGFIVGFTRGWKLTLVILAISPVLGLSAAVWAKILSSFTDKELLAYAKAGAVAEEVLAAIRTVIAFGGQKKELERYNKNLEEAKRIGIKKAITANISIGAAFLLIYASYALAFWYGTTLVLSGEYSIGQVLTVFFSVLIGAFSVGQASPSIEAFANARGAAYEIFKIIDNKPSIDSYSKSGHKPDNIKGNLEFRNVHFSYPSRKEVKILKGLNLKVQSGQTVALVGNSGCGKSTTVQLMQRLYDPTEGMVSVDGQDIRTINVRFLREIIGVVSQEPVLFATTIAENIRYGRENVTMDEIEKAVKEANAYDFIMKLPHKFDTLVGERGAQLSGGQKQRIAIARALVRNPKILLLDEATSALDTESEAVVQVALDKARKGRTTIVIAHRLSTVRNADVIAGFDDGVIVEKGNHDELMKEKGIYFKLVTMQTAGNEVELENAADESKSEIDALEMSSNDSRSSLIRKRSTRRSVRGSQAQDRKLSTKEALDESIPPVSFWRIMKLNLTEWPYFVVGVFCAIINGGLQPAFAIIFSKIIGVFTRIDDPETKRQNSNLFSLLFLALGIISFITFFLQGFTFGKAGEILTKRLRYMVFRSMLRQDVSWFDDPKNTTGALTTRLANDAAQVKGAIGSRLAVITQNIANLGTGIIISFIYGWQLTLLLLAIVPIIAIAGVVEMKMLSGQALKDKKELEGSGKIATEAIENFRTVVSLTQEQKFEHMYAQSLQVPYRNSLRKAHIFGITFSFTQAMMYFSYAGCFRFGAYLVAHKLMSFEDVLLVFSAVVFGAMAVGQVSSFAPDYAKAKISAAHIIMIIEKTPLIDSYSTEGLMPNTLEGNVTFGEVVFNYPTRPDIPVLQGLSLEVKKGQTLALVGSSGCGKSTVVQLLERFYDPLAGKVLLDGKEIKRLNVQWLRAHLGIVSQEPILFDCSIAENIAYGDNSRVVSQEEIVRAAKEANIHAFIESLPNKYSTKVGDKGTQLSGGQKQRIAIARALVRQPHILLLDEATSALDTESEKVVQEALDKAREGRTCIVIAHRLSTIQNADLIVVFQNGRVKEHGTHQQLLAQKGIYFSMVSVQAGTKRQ
Mitogen-activated protein kinase 7 (Homo sapiens), sequence (Q13164 whole entry, looked up, the tested form may be a part): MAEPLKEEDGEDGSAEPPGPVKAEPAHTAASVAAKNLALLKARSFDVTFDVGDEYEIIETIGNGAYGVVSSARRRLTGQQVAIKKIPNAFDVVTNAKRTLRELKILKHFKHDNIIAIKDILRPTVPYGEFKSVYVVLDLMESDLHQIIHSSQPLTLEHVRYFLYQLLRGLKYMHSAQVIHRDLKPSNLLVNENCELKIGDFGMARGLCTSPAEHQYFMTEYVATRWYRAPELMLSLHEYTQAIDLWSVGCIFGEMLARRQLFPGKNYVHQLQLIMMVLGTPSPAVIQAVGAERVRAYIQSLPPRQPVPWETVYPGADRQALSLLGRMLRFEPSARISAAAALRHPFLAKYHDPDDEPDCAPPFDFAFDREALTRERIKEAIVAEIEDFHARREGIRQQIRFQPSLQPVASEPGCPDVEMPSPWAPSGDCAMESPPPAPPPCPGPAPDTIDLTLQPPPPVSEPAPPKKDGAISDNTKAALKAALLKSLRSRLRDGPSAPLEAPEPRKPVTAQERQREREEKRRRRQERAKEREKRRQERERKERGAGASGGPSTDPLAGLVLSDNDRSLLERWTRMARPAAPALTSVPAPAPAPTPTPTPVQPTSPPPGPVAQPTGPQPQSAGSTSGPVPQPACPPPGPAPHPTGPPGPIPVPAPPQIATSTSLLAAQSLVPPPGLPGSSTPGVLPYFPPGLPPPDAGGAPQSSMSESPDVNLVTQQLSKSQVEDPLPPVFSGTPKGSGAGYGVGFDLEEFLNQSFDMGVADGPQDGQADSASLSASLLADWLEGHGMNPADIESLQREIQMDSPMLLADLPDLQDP

C=CCN1C[C@H](C(=O)N(CCCN(C)C)C(=O)NCC)C[C@@H]2c3cccc4[nH]cc(c34)C[C@H]21
parasite load remaining [1]: 25.1% (inactive)
viability [1]: 72%
nuclear beta-catenin stimulation ([2]; at 10 µM): -1.1% (inactive)
nuclear beta-catenin stimulation ([2]; stimulation, at 2 µM): 0.7%
insulin secretion stimulation [3]: 0% (inactive)
viability decrease [4]: -6.9% (inactive)
tube area decrease [5]: -11.9% (inactive)
GLP1 secretion stimulation [6]: 0.5% (inactive)
inhibition of viability [7]: -2% (inactive)
viability decrease (inhibition) [8]: 22.3% (inactive)
viability decrease (inhibition) [9]: 59% (active)
fold change [10, 17]: 0.881 (inactive)
fold change [10, 18]: 1.06
cell count [10, 19]: 8560
cell count [10, 20]: 9720
z-score [11, 21]: -0.306 (inactive)
z-score [11, 22]: -1.44
z-score [12]: -0.085 (inactive)

NS(=O)(=O)c1cc2c(cc1Cl)NC(CC1CCCC1)NS2(=O)=O (centres undefined)
survival [13]: 5.92 (inactive)
parasite load remaining [1]: 80.8% (inactive)
viability [1]: 73%
nuclear beta-catenin stimulation ([2]; at 10 µM): -0.9% (inactive)
nuclear beta-catenin stimulation ([2]; stimulation, at 2 µM): -1.5%
insulin secretion stimulation [3]: 4.2% (inactive)
viability decrease [4]: 1% (inactive)
tube area decrease [5]: 35.3% (inactive)
GLP1 secretion stimulation [6]: 3.4% (inactive)
inhibition of viability [7]: 1.1% (inactive)
viability decrease (inhibition) [8]: -15.3% (inactive)
viability decrease (inhibition) [9]: -0.6% (inactive)
fold change [10, 17]: 0.993 (inactive)
fold change [10, 18]: 0.594
cell count [10, 19]: 9530
cell count [10, 20]: 9590
z-score [11, 21]: 0.486 (inactive)
z-score [11, 22]: -0.891

CC(CNC1CCCCC1)OC(=O)c1ccccc1 (centres undefined)
survival [13]: 2.08 (inactive)
parasite load remaining [1]: 83.5% (inactive)
viability [1]: 92%
nuclear beta-catenin stimulation ([2]; at 10 µM): 0.9% (inactive)
nuclear beta-catenin stimulation ([2]; stimulation, at 2 µM): 2.3%
insulin secretion stimulation [3]: 5.6% (inactive)
viability decrease [4]: -14.5% (inactive)
tube area decrease [5]: 19.9% (inactive)
GLP1 secretion stimulation [6]: 3.9% (inactive)
inhibition of viability [7]: -12.8% (inactive)
viability decrease (inhibition) [8]: -11.7% (inactive)
viability decrease (inhibition) [9]: -10.5% (inactive)
fold change [10, 17]: 0.95 (inactive)
fold change [10, 18]: 0.946
cell count [10, 19]: 9180
cell count [10, 20]: 9670
z-score [11, 21]: -0.814 (inactive)
z-score [11, 22]: -0.57

NC(=O)OCC(O)COc1ccc(Cl)cc1 (centres undefined)
fluorescence slope change [14]: 58.8% (active)
survival [13]: 16.6 (inactive)
parasite load remaining [1]: 52.4% (inactive) and 99.4% (inactive)
viability [1]: 46% and 92.9%
nuclear beta-catenin stimulation ([2]; at 10 µM): -1.4% (inactive)
nuclear beta-catenin stimulation ([2]; stimulation, at 2 µM): -0.6%
insulin secretion stimulation [3]: 1.2% (inactive)
viability decrease [4]: 0.2% (inactive)
tube area decrease [5]: -23.7% (inactive)
GLP1 secretion stimulation [6]: -0.6% (inactive)
inhibition of viability [7]: 8.4% (inactive)
viability decrease (inhibition) [8]: 4.1% (inactive)
viability decrease (inhibition) [9]: 11.4% (inactive)
fold change [10, 17]: 0.864 (inactive)
fold change [10, 18]: 2.23
cell count [10, 19]: 8110
cell count [10, 20]: 9380
z-score [11, 21]: -0.968 (inactive)
z-score [11, 22]: -0.0882

O=C1CC[C@@H](C(=O)O)N1
nuclear beta-catenin stimulation ([2]; at 10 µM): 2.4% (inactive)
nuclear beta-catenin stimulation ([2]; stimulation, at 2 µM): 0.7%
insulin secretion stimulation [3]: -1.4% (inactive)
viability decrease [4]: -1.95% (inactive)
tube area decrease [5]: 9.1% (inactive)
GLP1 secretion stimulation [6]: -0.7% (inactive)
inhibition of viability [7]: 11.4% (inactive)
viability decrease (inhibition) [8]: 17.1% (inactive)
viability decrease (inhibition) [9]: 6.75% (inactive)
fold change [10, 17]: 0.878 (inactive)
fold change [10, 18]: 0.936
cell count [10, 19]: 8600
cell count [10, 20]: 9800
remaining NAD [15]: 10 nM (inactive)

O=C(O)CCc1nc2ccccc2[nH]1
nuclear beta-catenin stimulation ([2]; at 10 µM): 2.8% (inactive)
nuclear beta-catenin stimulation ([2]; stimulation, at 2 µM): 2.5%
insulin secretion stimulation [3]: -1.6% (inactive)
viability decrease [4]: 3.65% (inactive)
tube area decrease [5]: -5.8% (inactive)
GLP1 secretion stimulation [6]: 3.5% (inactive)
inhibition of viability [7]: -11.8% (inactive)
viability decrease (inhibition) [8]: 106% (active)
viability decrease (inhibition) [9]: 5.2% (inactive)
fold change [10, 17]: 0.93 (inactive)
fold change [10, 18]: 1.12
cell count [10, 19]: 8680
cell count [10, 20]: 9340
remaining NAD [15]: 10 nM (inactive)

C/C(=C(\CCOP(=O)(O)O)SC(=O)c1ccccc1)N(C=O)Cc1cnc(C)nc1N
survival [13]: 11 (inactive)
parasite load remaining [1]: 106% (inactive)
viability [1]: 102%
nuclear beta-catenin stimulation ([2]; at 10 µM): -2.6% (inactive)
nuclear beta-catenin stimulation ([2]; stimulation, at 2 µM): -0.9%
insulin secretion stimulation [3]: 1.6% (inactive)
viability decrease [4]: -1.5% (inactive)
tube area decrease [5]: -4.8% (inactive)
GLP1 secretion stimulation [6]: -2.7% (inactive)
inhibition of viability [7]: 4.6% (inactive)
viability decrease (inhibition) [8]: -2.1% (inactive)
viability decrease (inhibition) [9]: -1% (inactive)
fold change [10, 17]: 0.873 (inactive)
fold change [10, 18]: 1.12
cell count [10, 19]: 8510
cell count [10, 20]: 9750
z-score [11, 21]: 0.178 (inactive)
z-score [11, 22]: 0.46

CN(CCCCCCCCCCN(C)C(=O)Oc1cccc([N+](C)(C)C)c1)C(=O)Oc1cccc([N+](C)(C)C)c1
parasite load remaining [1]: 77.5% (inactive)
viability [1]: 106%
nuclear beta-catenin stimulation ([2]; at 10 µM): -0.9% (inactive)
nuclear beta-catenin stimulation ([2]; stimulation, at 2 µM): -0.7%
insulin secretion stimulation [3]: 2.2% (inactive)
viability decrease [4]: 30.1% (inactive)
tube area decrease [5]: -9.4% (inactive)
GLP1 secretion stimulation [6]: -4.4% (inactive)
inhibition of viability [7]: 57.4% (active)
viability decrease (inhibition) [8]: 39.3% (inactive)
viability decrease (inhibition) [9]: 10.2% (inactive)
fold change [10, 17]: 0.802 (inactive)
fold change [10, 18]: 1.05
cell count [10, 19]: 8660
cell count [10, 20]: 10800
z-score [11, 21]: -1.21 (inactive)
z-score [11, 22]: -0.227

OC[C@@H](O)[C@@H](O[C@@H]1O[C@H](CO)[C@H](O)[C@H](O)[C@H]1O)[C@H](O)[C@@H](O)CO
nuclear beta-catenin stimulation ([2]; at 10 µM): 2% (inactive)
nuclear beta-catenin stimulation ([2]; stimulation, at 2 µM): 0.9%
insulin secretion stimulation [3]: 2.3% (inactive)
viability decrease [4]: 22.6% (inactive)
tube area decrease [5]: -0.6% (inactive)
GLP1 secretion stimulation [6]: -0.5% (inactive)
inhibition of viability [7]: 6.7% (inactive)
viability decrease (inhibition) [8]: 20% (inactive)
viability decrease (inhibition) [9]: 3.4% (inactive)
fold change [10, 17]: 0.928 (inactive)
fold change [10, 18]: 0.884
cell count [10, 19]: 8700
cell count [10, 20]: 9370
remaining NAD [15]: 10 nM (inactive)
luciferase signal [16]: 56 AU (inactive)

CC[N+](C)(CC)CCOC(=O)C1c2ccccc2Oc2ccccc21
survival [13]: 18.2 (inactive)
parasite load remaining [1]: 64.6% (inactive)
viability [1]: 67.1%
nuclear beta-catenin stimulation ([2]; at 10 µM): -0.9% (inactive)
nuclear beta-catenin stimulation ([2]; stimulation, at 2 µM): 0.8%
insulin secretion stimulation [3]: 2.6% (inactive)
viability decrease [4]: -10.2% (inactive)
tube area decrease [5]: -0.8% (inactive)
GLP1 secretion stimulation [6]: -4.5% (inactive)
inhibition of viability [7]: 6% (inactive)
viability decrease (inhibition) [8]: 1.5% (inactive)
viability decrease (inhibition) [9]: -6.1% (inactive)
fold change [10, 17]: 0.995 (inactive)
fold change [10, 18]: 0.614
cell count [10, 19]: 9340
cell count [10, 20]: 9380
z-score [11, 21]: 0.613 (inactive)
z-score [11, 22]: 0.177
